Results on seven sequences are retold here after paper PMC7862700, “An all-to-all approach to the identification of sequence-specific readers for epigenetic DNA modifications on cytosine”.

Common to all, as to test: DAPPL (digital affinity profiling via proximity ligation, sequencing); 10 mM Tris-HCl pH 7.5, 50 mM NaCl, 1 mM DTT, 4% glycerol, room temperature, 30 min; GST-TFs on glutathione beads, 16-mer random dsDNA library, 0.1% formaldehyde crosslink after washing; high values mean tight binding
Conditions in all cases: protein: recombinant; tags: N-terminal GST; dsDNA, one strand shown

The target in one assay is T1, FLI1 (Homo sapiens, UniProt Q01543 1-452).
T1 sequence: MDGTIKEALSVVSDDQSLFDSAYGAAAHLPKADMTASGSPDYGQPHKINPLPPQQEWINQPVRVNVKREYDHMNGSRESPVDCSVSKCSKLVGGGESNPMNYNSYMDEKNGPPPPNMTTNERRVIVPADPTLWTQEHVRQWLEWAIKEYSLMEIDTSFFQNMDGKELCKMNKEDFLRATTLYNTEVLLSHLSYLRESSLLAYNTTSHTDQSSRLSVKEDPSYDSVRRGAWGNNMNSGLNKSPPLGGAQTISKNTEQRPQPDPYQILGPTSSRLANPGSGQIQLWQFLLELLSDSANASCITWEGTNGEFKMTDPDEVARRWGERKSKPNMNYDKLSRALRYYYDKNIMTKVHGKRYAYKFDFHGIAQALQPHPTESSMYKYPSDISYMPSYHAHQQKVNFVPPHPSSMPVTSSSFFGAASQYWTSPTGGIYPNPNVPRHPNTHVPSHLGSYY
Put shortly:
(§1)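 Pools were built from human transcription factors expressed in yeast as GST fusions, captured on glutathione beads and DNA-barcoded, along with a tag-only sample. Incubation with 200 nmole of a 16-mer random double-stranded DNA library lasted 30 min at room temperature in Tris/NaCl/DTT/glycerol buffer, and was followed by washing, 0.1% formaldehyde crosslinking, proximity ligation, PCR amplification and Illumina NextSeq500 sequencing. Binding signal is the quotient of each hexamer's read frequency for a factor and its frequency for the tag-only sample.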

The target in a further assay is T2, ELK1 (Homo sapiens, UniProt P19419 1-428).
T2 sequence: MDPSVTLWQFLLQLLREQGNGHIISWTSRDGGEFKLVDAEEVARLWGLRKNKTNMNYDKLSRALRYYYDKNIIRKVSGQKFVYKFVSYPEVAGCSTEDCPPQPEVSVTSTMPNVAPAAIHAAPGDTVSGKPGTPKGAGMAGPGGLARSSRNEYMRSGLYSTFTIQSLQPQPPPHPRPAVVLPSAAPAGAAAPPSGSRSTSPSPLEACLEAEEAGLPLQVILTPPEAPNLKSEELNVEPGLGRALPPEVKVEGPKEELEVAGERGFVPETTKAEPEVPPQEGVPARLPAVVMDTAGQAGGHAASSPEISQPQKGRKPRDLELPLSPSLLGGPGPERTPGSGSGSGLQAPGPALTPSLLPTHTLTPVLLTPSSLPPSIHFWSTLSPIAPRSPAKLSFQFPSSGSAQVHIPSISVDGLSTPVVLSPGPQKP
In outline:
as §1

Another assay deals with T3, GABPA (Homo sapiens, UniProt Q06546 1-454).
T3 sequence: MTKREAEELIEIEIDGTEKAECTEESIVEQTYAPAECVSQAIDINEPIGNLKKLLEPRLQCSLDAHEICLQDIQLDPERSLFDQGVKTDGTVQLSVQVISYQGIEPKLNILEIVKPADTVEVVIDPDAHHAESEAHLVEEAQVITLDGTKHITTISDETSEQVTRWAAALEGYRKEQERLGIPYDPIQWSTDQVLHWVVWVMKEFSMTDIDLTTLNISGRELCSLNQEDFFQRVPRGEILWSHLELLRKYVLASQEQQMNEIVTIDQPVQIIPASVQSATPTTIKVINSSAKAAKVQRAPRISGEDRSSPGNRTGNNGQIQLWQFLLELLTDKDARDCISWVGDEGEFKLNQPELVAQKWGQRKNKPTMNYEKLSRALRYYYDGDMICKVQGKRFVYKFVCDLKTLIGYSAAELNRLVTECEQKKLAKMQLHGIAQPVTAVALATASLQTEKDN
Put shortly: as §1

The target in a further assay is T4, ERG (Homo sapiens, UniProt P11308 1-479).
T4 sequence: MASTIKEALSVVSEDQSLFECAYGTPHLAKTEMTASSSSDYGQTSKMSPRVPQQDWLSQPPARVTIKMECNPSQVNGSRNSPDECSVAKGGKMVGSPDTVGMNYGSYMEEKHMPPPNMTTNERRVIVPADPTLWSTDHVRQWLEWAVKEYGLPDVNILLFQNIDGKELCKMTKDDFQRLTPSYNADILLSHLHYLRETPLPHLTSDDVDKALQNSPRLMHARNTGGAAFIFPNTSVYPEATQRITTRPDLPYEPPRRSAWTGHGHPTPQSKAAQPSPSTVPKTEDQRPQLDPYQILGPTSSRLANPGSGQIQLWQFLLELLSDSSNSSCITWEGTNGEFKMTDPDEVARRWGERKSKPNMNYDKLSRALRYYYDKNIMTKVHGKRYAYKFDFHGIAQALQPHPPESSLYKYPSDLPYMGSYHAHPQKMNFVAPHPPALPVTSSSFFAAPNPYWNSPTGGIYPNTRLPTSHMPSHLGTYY
In outline:
as §1

Another assay deals with ELF1 (Homo sapiens, UniProt P32519 1-619). Put shortly: as §1
Chain of ELF1 (P32519 whole entry): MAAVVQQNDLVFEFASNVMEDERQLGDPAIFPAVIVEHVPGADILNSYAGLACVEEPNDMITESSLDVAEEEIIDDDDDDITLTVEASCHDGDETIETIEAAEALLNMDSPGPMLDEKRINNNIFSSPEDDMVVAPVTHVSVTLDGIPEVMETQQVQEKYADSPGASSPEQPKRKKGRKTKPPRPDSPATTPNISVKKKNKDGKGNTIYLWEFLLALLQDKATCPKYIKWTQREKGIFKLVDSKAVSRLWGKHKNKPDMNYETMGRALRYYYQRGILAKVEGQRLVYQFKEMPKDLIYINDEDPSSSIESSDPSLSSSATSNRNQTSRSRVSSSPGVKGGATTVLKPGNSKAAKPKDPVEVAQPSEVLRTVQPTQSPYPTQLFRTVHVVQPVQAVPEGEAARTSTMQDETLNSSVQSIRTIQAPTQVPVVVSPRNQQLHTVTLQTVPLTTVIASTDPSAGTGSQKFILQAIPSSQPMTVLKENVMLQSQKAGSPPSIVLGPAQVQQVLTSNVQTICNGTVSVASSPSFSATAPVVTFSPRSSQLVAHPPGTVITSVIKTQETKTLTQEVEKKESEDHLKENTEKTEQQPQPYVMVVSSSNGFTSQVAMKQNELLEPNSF
In the next assay the target is T5, EHF (Homo sapiens, UniProt Q9NZC4 1-300).
T5 sequence: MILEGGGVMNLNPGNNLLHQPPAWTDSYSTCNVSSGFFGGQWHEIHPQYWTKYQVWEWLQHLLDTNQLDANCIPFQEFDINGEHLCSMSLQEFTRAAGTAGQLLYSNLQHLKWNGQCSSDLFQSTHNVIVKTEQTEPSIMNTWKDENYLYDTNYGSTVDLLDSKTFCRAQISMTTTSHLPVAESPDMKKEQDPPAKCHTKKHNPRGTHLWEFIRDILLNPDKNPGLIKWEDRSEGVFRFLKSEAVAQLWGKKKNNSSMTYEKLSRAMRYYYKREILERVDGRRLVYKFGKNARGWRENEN
Put shortly:
as §1

In a further assay the target is SPI1 (Homo sapiens, UniProt P17947 1-270). Put shortly: as §1
In another assay the target is SPIB (Homo sapiens, UniProt Q01892 1-262). Put shortly:
as §1

For the next assay, the target named is T6, ELK3 (Homo sapiens, UniProt P41970 1-407).
T6 sequence: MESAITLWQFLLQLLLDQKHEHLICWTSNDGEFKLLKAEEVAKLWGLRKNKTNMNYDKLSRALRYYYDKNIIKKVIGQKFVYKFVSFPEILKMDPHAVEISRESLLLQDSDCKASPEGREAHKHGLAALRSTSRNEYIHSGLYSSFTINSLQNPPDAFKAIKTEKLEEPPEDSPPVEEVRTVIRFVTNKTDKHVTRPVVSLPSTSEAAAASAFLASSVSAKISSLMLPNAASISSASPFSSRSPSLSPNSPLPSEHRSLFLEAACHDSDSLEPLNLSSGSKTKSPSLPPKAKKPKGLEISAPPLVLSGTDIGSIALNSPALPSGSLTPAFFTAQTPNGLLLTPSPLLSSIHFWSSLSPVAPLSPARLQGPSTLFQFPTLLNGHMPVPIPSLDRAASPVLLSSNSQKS
Put shortly:
as §1

Chain of SPIB (Q01892 whole entry): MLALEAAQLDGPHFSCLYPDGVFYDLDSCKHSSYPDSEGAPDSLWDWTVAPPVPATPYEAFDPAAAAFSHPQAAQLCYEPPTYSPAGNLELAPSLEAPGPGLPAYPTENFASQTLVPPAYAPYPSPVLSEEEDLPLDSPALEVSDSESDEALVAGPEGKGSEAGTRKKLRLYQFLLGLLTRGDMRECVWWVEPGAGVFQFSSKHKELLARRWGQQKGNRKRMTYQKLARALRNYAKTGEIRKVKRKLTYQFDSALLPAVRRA

GTTCTT: the binding signal is 1.19 fold enrichment (6-mer frequency, TF over GST control) in the assay with FLI1; 1.22 fold enrichment (6-mer frequency, TF over GST control) with ELK1; 1.09 fold enrichment (6-mer frequency, TF over GST control) with GABPA; 1.19 fold enrichment (6-mer frequency, TF over GST control) in the assay with ERG; 1.18 fold enrichment (6-mer frequency, TF over GST control) with ELF1; 1.08 fold enrichment (6-mer frequency, TF over GST control) with EHF. Besides, the binding signal was 1.09 fold enrichment (6-mer frequency, TF over GST control) in the assay with SPI1; 1.17 fold enrichment (6-mer frequency, TF over GST control) in the assay with SPIB; 1.35 fold enrichment (6-mer frequency, TF over GST control) with ELK3.
As for CTGCAA, the binding signal is 1.29 fold enrichment (6-mer frequency, TF over GST control) with FLI1; 1.3 fold enrichment (6-mer frequency, TF over GST control) in the assay with ELK1; 1.2 fold enrichment (6-mer frequency, TF over GST control) with GABPA; 1.23 fold enrichment (6-mer frequency, TF over GST control) in the assay with ERG; 1.36 fold enrichment (6-mer frequency, TF over GST control) with ELF1; 1.2 fold enrichment (6-mer frequency, TF over GST control) with EHF. Also, the binding signal is 1.31 fold enrichment (6-mer frequency, TF over GST control) in the assay with SPI1; 1.27 fold enrichment (6-mer frequency, TF over GST control) with SPIB; 1.33 fold enrichment (6-mer frequency, TF over GST control) with ELK3.
On to TTACCA, for which the binding signal was 1.12 fold enrichment (6-mer frequency, TF over GST control) with FLI1; 1.06 fold enrichment (6-mer frequency, TF over GST control) with ELK1; 1.04 fold enrichment (6-mer frequency, TF over GST control) with GABPA; 1.11 fold enrichment (6-mer frequency, TF over GST control) in the assay with ERG; 1.13 fold enrichment (6-mer frequency, TF over GST control) with ELF1; 1.03 fold enrichment (6-mer frequency, TF over GST control) with EHF. The binding signal in the assay with SPI1 is 1.11 fold enrichment (6-mer frequency, TF over GST control); with SPIB, 1.12 fold enrichment (6-mer frequency, TF over GST control); with ELK3 it was 1.14 fold enrichment (6-mer frequency, TF over GST control).
ACTTGC: the binding signal with FLI1 was 1.46 fold enrichment (6-mer frequency, TF over GST control); with ELK1, 1.48 fold enrichment (6-mer frequency, TF over GST control); with GABPA, 1.42 fold enrichment (6-mer frequency, TF over GST control); with ERG, 1.41 fold enrichment (6-mer frequency, TF over GST control); with ELF1, 1.37 fold enrichment (6-mer frequency, TF over GST control); in the assay with EHF, 1.52 fold enrichment (6-mer frequency, TF over GST control). Further, the binding signal was 1.54 fold enrichment (6-mer frequency, TF over GST control) in the assay with SPI1; 1.35 fold enrichment (6-mer frequency, TF over GST control) with SPIB; 1.35 fold enrichment (6-mer frequency, TF over GST control) in the assay with ELK3.
For AATTAG, the binding signal with FLI1 was 1.18 fold enrichment (6-mer frequency, TF over GST control); with ELK1 it was 1.09 fold enrichment (6-mer frequency, TF over GST control); in the assay with GABPA it was 1.13 fold enrichment (6-mer frequency, TF over GST control); in the assay with ERG, 1.11 fold enrichment (6-mer frequency, TF over GST control); in the assay with ELF1 it was 1.12 fold enrichment (6-mer frequency, TF over GST control); with EHF, 1.06 fold enrichment (6-mer frequency, TF over GST control). In addition, the binding signal with SPI1 is 1.1 fold enrichment (6-mer frequency, TF over GST control); with SPIB it was 1.11 fold enrichment (6-mer frequency, TF over GST control); in the assay with ELK3, 1.09 fold enrichment (6-mer frequency, TF over GST control).
With GCGACT, the binding signal with FLI1 was 1.15 fold enrichment (6-mer frequency, TF over GST control); in the assay with ELK1, 1.26 fold enrichment (6-mer frequency, TF over GST control); with GABPA, 1.13 fold enrichment (6-mer frequency, TF over GST control); in the assay with ERG it was 1.24 fold enrichment (6-mer frequency, TF over GST control); with ELF1, 1.22 fold enrichment (6-mer frequency, TF over GST control); in the assay with EHF it was 1.21 fold enrichment (6-mer frequency, TF over GST control). The binding signal with SPI1 is 1.2 fold enrichment (6-mer frequency, TF over GST control); in the assay with SPIB it was 1.33 fold enrichment (6-mer frequency, TF over GST control); with ELK3 it was 1.25 fold enrichment (6-mer frequency, TF over GST control).
For the sequence TTCTAG, the binding signal in the assay with FLI1 is 1.27 fold enrichment (6-mer frequency, TF over GST control); with ELK1, 1.26 fold enrichment (6-mer frequency, TF over GST control); with GABPA it was 1.38 fold enrichment (6-mer frequency, TF over GST control); with ERG, 1.33 fold enrichment (6-mer frequency, TF over GST control); with ELF1, 1.25 fold enrichment (6-mer frequency, TF over GST control); in the assay with EHF it was 1.2 fold enrichment (6-mer frequency, TF over GST control). Besides, the binding signal was 1.2 fold enrichment (6-mer frequency, TF over GST control) with SPI1; 1.14 fold enrichment (6-mer frequency, TF over GST control) with SPIB; 1.3 fold enrichment (6-mer frequency, TF over GST control) in the assay with ELK3.
